Consider nine compounds from PubChem BioAssay (NCI).

Assay [1] is described as follows: NCI Yeast Anticancer Drug Screen. Data for the rad50 strain (AID 155).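 Note: 0% = growth of vehicle-only cultures of the same strain.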 Particulars: S. cerevisiae rad50 strain growth inhibition, stronger effect = higher value. The gist of the method:
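Genetically altered yeast (DNA repair pathway); compound treatment; growth inhibition vs vehicle ctrl.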

Assay [2] in a line: NCI Yeast Anticancer Drug Screen. Data for the mec2-1 strain (AID 157). To be noted: S. cerevisiae mec2-1 strain, stronger effect = higher value. The gist of the method: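 Strain: mec2-1 (DNA repair/cell cycle alteration). Compound exposure, then growth measured; inhibition expressed relative to vehicle.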
The nature of assay [3]: NCI Yeast Anticancer Drug Screen. Data for the sgs1 mgt1 strain (AID 161).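 Note: 0% = growth of cultures given vehicle only.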 Particulars: S. cerevisiae sgs1 mgt1 strain, stronger effect = higher value. Summed up:
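Test agents were incubated with a DNA-repair-mutant yeast strain. Growth was then read and compared against vehicle-treated controls.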

Assay [4] can be described thus: NCI Yeast Anticancer Drug Screen. Data for the cln2 rad14 strain (AID 165).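 Note: 0% = growth equal to vehicle treated cultures.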 To be noted: S. cerevisiae cln2 rad14 strain, stronger effect = higher value. Summed up: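 Compounds are applied to the cln2 rad14 yeast strain, and growth is then compared with that of vehicle-treated cultures to give inhibition.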
Assay [5] is described as follows: NCI Yeast Anticancer Drug Screen. Data for the bub3 strain (AID 167). Particulars: S. cerevisiae bub3 mutant strain, stronger effect = higher value. The gist of the method:
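Yeast carrying a defined mutation is treated with each compound, and growth is compared with that of vehicle-exposed cells to give inhibition.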

The nature of assay [6]: NCI Yeast Anticancer Drug Screen. Data for the mlh1 rad18 strain (AID 175). Particulars: S. cerevisiae mlh1 rad18 strain growth inhibition, stronger effect = higher value. The gist of the method: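 Read-out is yeast growth inhibition, calculated against vehicle-only controls. The compound was applied to a strain engineered with DNA damage repair alterations.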
Setting [7] is: at 5.0 µM (retest, dose inferred, filed as 0.5).
The mark [8] stands for this setting: at 50.0 µM (retest, dose inferred, filed as 5.0).

Each structure is given as a SMILES string. The panel holds about 79,000 compounds, 15% with a hit somewhere; the sample as a whole holds those more often. Unmarked numbers belong to inactive results. The source made the active and inactive calls. Cut-off read from the data, not from the text of the source: active = growth inhibition above about 70%; inactive = the rest.

For the compound `N#C[S-].[La+3].c1ccc(-c2ccccn2)nc1.c1ccc(-c2ccccn2)nc1.c1ccc(-c2ccccn2)nc1`, the growth inhibition was 61% in assay [1] (setting [7]); 98% (active) in assay [1] (setting [8]); 91.5% (active) in assay [1] (at 50.0 µM); 41% in assay [2] (setting [7]); 99% (active) in assay [2] (setting [8]); 93.8% (active) in assay [2] (at 50.0 µM). Moreover, the growth inhibition in assay [3] (setting [7]) is 46%; in assay [3] (setting [8]), 99% (active); in assay [3] (at 50.0 µM) it was 93% (active); in assay [4] (setting [7]), 33%; in assay [4] (setting [8]), 90% (active); in assay [4] (at 50.0 µM) it was 91.9% (active). Moreover, the growth inhibition in assay [5] (setting [7]) is 60%; in assay [5] (setting [8]), 99% (active); in assay [5] (at 50.0 µM), 92% (active); in assay [6] (setting [7]), 56%; in assay [6] (setting [8]), 99% (active); in assay [6] (at 50.0 µM), 91.3% (active).

Consider `O=[N+]([O-])c1ccc(SP(=S)(c2ccccc2)c2ccccc2)c([N+](=O)[O-])c1`, for which the growth inhibition in assay [1] (setting [7]) was 7%; in assay [1] (setting [8]) it was 97% (active); in assay [1] (at 50.0 µM), 67.3%; in assay [2] (setting [7]) it was 17%; in assay [2] (setting [8]), 98% (active); in assay [2] (at 50.0 µM), 48.3%. Besides, the growth inhibition in assay [3] (setting [7]) is 30%; in assay [3] (setting [8]), 98% (active); in assay [3] (at 50.0 µM), 88.6% (active); in assay [4] (setting [7]), 5%; in assay [4] (setting [8]), 96% (active); in assay [4] (at 50.0 µM), 83.2% (active). The growth inhibition was 9% in assay [5] (setting [7]); 98% (active) in assay [5] (setting [8]); 48% in assay [5] (at 50.0 µM); 28% in assay [6] (setting [7]); 99% (active) in assay [6] (setting [8]); 70.5% (active) in assay [6] (at 50.0 µM).

For `CCc1cc(C)cc2[n+]1CC=C2`, the growth inhibition in assay [1] (setting [7]) was -8%; in assay [1] (setting [8]), 83% (active); in assay [1] (at 50.0 µM) it was 98% (active); in assay [2] (setting [7]), -5%; in assay [2] (setting [8]) it was 95% (active); in assay [2] (at 50.0 µM) it was 96.4% (active). The growth inhibition in assay [3] (setting [7]) was -5%; in assay [3] (setting [8]) it was 98% (active); in assay [3] (at 50.0 µM), 98.3% (active); in assay [4] (setting [7]), -1%; in assay [4] (setting [8]) it was 92% (active); in assay [4] (at 50.0 µM) it was 98.1% (active). For the same compound, the growth inhibition in assay [5] (setting [7]) was -2%; in assay [5] (setting [8]), 87% (active); in assay [5] (at 50.0 µM), 98% (active); in assay [6] (setting [7]), -6%; in assay [6] (setting [8]) it was 93% (active); in assay [6] (at 50.0 µM) it was 97.8% (active).

As to `CC(=N\O)/C(C)=N/O.CC(=N\O)/C(C)=N/O.CC(=N\O)/C(C)=N/O.CC(=N\O)/C(C)=N/O.[CH3-].[CH3-].[Co].[Co]`, the growth inhibition in assay [1] (setting [7]) was 15%; in assay [1] (setting [8]), 25%; in assay [1] (at 50.0 µM), 46.5%; in assay [2] (setting [7]), 8%; in assay [2] (setting [8]), 17%; in assay [2] (at 50.0 µM), 24.6%. Further, the growth inhibition in assay [3] (setting [7]) was 21%; in assay [3] (setting [8]) it was 18%; in assay [3] (at 50.0 µM), 30.1%; in assay [4] (setting [7]) it was 11%; in assay [4] (setting [8]), 24%; in assay [4] (at 50.0 µM), 2.8%. The growth inhibition in assay [5] (setting [7]) is -1%; in assay [5] (setting [8]), 13%; in assay [5] (at 50.0 µM) it was -12.7%; in assay [6] (setting [7]), 14%; in assay [6] (setting [8]), 39%; in assay [6] (at 50.0 µM) it was 63.6%.

For the compound `CC(C)CCC(=O)OC1CCC2(C)C(=CCC3C2CCC2(C)C(O)CCC32)C1` (configuration not stated), the growth inhibition in assay [1] (setting [7]) was 16%; in assay [1] (setting [8]), 23%; in assay [1] (at 50.0 µM), 42%; in assay [2] (setting [7]), -2%; in assay [2] (setting [8]) it was 5%; in assay [2] (at 50.0 µM), -1.95%. The growth inhibition was 5% in assay [3] (setting [7]); 27% in assay [3] (setting [8]); 36.4% in assay [3] (at 50.0 µM); 0% in assay [4] (setting [7]); 5% in assay [4] (setting [8]); 19.2% in assay [4] (at 50.0 µM). Also, the growth inhibition in assay [5] (setting [7]) was 2%; in assay [5] (setting [8]), 15%; in assay [5] (at 50.0 µM), 3.95%; in assay [6] (setting [7]), -2%; in assay [6] (setting [8]) it was 43%; in assay [6] (at 50.0 µM), 72.6% (active).

Consider `CC/C(=C/c1ccc(OC)cc1OC)[N+](=O)[O-]`, for which the growth inhibition in assay [1] (setting [7]) was 66%; in assay [1] (setting [8]) it was 99% (active); in assay [1] (at 50.0 µM), 99.4% (active); in assay [2] (setting [7]), 48%; in assay [2] (setting [8]), 100% (active); in assay [2] (at 50.0 µM), 99.7% (active). Also, the growth inhibition was 51% in assay [3] (setting [7]); 98% (active) in assay [3] (setting [8]); 99% (active) in assay [3] (at 50.0 µM); 22% in assay [4] (setting [7]); 99% (active) in assay [4] (setting [8]); 99.3% (active) in assay [4] (at 50.0 µM). Further, the growth inhibition in assay [5] (setting [7]) was 44%; in assay [5] (setting [8]), 99% (active); in assay [5] (at 50.0 µM) it was 99.5% (active); in assay [6] (setting [7]), 39%; in assay [6] (setting [8]), 99% (active); in assay [6] (at 50.0 µM), 99.2% (active).

Turning to `CN1CCOC12CCC1(C)C(CCC3C4CCC(O)C4(C)CCC31)C2` (configuration not stated), the growth inhibition in assay [1] (setting [7]) was -11%; in assay [1] (setting [8]) it was -5%; in assay [1] (at 50.0 µM), 77.5% (active); in assay [2] (setting [7]) it was -14%; in assay [2] (setting [8]), -8%; in assay [2] (at 50.0 µM), 5.8%. In addition, the growth inhibition in assay [3] (setting [7]) was -7%; in assay [3] (setting [8]), 9%; in assay [3] (at 50.0 µM) it was 58%; in assay [4] (setting [7]), 1%; in assay [4] (setting [8]), 8%; in assay [4] (at 50.0 µM), -6.75%. For the same compound, the growth inhibition in assay [5] (setting [7]) was -22%; in assay [5] (setting [8]) it was -9%; in assay [5] (at 50.0 µM), 4.75%; in assay [6] (setting [7]), -12%; in assay [6] (setting [8]) it was -12%; in assay [6] (at 50.0 µM) it was 71.8% (active).

For `[O-][n+]1ccccc1S`, the growth inhibition in assay [1] (setting [7]) was 99% (active); in assay [1] (setting [8]) it was 99% (active); in assay [1] (at 50.0 µM), 99.4% (active); in assay [2] (setting [7]) it was 100% (active); in assay [2] (setting [8]), 100% (active); in assay [2] (at 50.0 µM), 99.7% (active). For the same compound, the growth inhibition in assay [3] (setting [7]) was 100% (active); in assay [3] (setting [8]), 99% (active); in assay [3] (at 50.0 µM), 99.7% (active); in assay [4] (setting [7]) it was 99% (active); in assay [4] (setting [8]) it was 99% (active); in assay [4] (at 50.0 µM) it was 99.2% (active). The growth inhibition in assay [5] (setting [7]) was 99% (active); in assay [5] (setting [8]), 99% (active); in assay [5] (at 50.0 µM) it was 99.3% (active); in assay [6] (setting [7]), 99% (active); in assay [6] (setting [8]), 99% (active); in assay [6] (at 50.0 µM), 99.5% (active).

For `C#CC(/C=C/Cl)(CC)OC(N)=O` (configuration not stated), the growth inhibition is 3% in assay [1] (setting [7]); 13% in assay [1] (setting [8]); 1.8% in assay [1] (at 50.0 µM); 4% in assay [2] (setting [7]); 5% in assay [2] (setting [8]); 11.6% in assay [2] (at 50.0 µM). Besides, the growth inhibition was 3% in assay [3] (setting [7]); 5% in assay [3] (setting [8]); -2% in assay [3] (at 50.0 µM); 6% in assay [4] (setting [7]); -7% in assay [4] (setting [8]); 75.8% (active) in assay [4] (at 50.0 µM). Moreover, the growth inhibition in assay [5] (setting [7]) was 0%; in assay [5] (setting [8]), 43%; in assay [5] (at 50.0 µM), 55.9%; in assay [6] (setting [7]), 9%; in assay [6] (setting [8]), 16%; in assay [6] (at 50.0 µM) it was 31.2%.
